High-throughput results from PubChem BioAssay.
This excerpt belongs to a sample that is enriched for hits.
Giardia FBPA inh: blocks Giardia fructose-bisphosphate aldolase activity; 290,000 tested, 0.71% active; A8B2U2; Potency, µM (series often up to 59.6 µM), for inactives: top-dose activity, negative = inhibition, hits mostly inhibitors; purified Giardia FBPA; note: potency is the fitted concentration of half-maximal effect; % is set by controls: 0 for no effect and ±100 for the full control effect; nearly all actives have a fitted effect of over 55% in size
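Giardia FBPA (40 nM reagent) was preincubated 10 min at RT with compound (up to 57.5 uM final), then substrate plus GAPDH/TPI/NAD/arsenate coupling system with diaphorase/resazurin was added; resorufin fluorescence (525/598 nm) was read after 20 min.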
TbPYK inhibitor: inhibitors of Trypanosoma brucei pyruvate kinase | AID 624173 | Potency, µM (highest dose often 76.8 µM), for the others: at the top dose activity, negative = inhibition, actives largely listed as inhibitors | TbPYK enzyme, Kinase-Glo Plus ATP luminescence, 45 min | 410,000 tested, 0.12% active | Q57TT1; note: potency is the fitted concentration of half-maximal effect; % is set by controls: 0 for no effect and ±100 for the full control effect; nearly all actives have a fitted effect of over 50% in size
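Luminescence from Kinase-Glo Plus, added after a 45-minute room-temperature reaction, served as the end-point read-out. The enzyme and substrate were preincubated with compound before ADP (130 uM final) initiated turnover. Concentration-effect curves came from normalized qHTS data.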
Shiga toxin inh: Shiga toxin inhibition. 290,000 tested, 9.2% active. Vero cells, Shiga toxin protein synthesis inhibition reporter. inhibition, % at 38.7 µM; in the data active = inhibition mostly above about 28%, no sharp cut-off; inactive = mostly below about 43%; note: 0% is about no effect
Sm TGR inh: inhibitors of Schistosoma mansoni thioredoxin glutathione reductase | Q962Y6 | purified TGR, DTNB reduction, TNB absorbance 405 nm | Potency, µM (titrated, usually from 114 µM), without a hit: at the highest dose activity change, negative = inhibition, usual class: inhibitors | 360,000 tested, 3% active; note: potency is the fitted concentration of half-maximal effect; % is set by controls: 0 for no effect and ±100 for the full control effect; nearly all actives have a fitted effect of over 60% in size
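First, TGR (20 nM dispensed) and NADPH were mixed with compound. Second, a 15 min room-temperature incubation followed. Third, further NADPH and then DTNB were added to start the reaction. Finally, TNB absorbance was monitored kinetically.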
Cycloheximide cs: affects cycloheximide protein synthesis inhibition readout, counter-screen; AID 2314; max response, %; 300,000 tested, 12% active; cell reporter, cycloheximide protein synthesis inhibition counterscreen; in the data active = max response mostly above about 13%, no sharp cut-off; inactive = mostly below about 14%; note: read at 38.3 µM for the half of the compounds with a filed dose; 0% is about no effect
LmPK inh: LmPK (Leishmania mexicana) enzyme inhibition | Potency, µM (series often up to 57.5 µM), for inactives: top-dose activity change, negative = inhibition, hits mostly inhibitors | 290,000 tested, 0.37% active | purified LmPK, Kinase-Glo ATP luminescence, 1 h | Q27686 | AID 1721; note: potency is the fitted concentration of half-maximal effect; % is set by controls: 0 for no effect and ±100 for the full control effect
Target sequence (Q27686 whole entry, looked up): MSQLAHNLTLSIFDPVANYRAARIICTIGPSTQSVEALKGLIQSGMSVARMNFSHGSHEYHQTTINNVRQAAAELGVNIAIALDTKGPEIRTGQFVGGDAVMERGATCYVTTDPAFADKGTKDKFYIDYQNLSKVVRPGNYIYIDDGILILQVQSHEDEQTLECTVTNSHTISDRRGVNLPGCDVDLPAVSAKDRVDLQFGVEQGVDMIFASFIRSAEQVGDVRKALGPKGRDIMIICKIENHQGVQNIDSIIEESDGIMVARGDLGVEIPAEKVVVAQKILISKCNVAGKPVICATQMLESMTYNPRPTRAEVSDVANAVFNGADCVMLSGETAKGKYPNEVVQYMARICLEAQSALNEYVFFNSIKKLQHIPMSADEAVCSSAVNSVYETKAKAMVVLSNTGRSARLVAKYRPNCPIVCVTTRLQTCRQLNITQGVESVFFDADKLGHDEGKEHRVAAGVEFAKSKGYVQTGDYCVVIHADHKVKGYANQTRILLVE
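Pyruvate kinase activity monitored as ATP production (luciferase luminescence). Conditions: 0.1 nM enzyme, 0.5 mM PEP, 0.1 mM ADP, 1 h, RT; normalized against uninhibited and no-enzyme wells.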
An asterisk follows results filed as active; u = inconclusive; x = not tested or not shown; + = active, no number; [ ] = remark or other dose. Unless noted, calls come from the whole dose curve; as a rule, active = well fitted curve in the direction sought with a large enough effect; inconclusive = small, poorly fitted or top-dose-only effect, or another doubt; inactive = no such curve, though single readings can be large; an effect the other way counts as inactive or inconclusive.

SMILES	Giardia FBPA inh	TbPYK inhibitor	Shiga toxin inh	Sm TGR inh	Cycloheximide cs	LmPK inh
Cc1ccc(NS(=O)(=O)c2ccc(CCC(=O)NCc3ccccn3)cc2)cc1	3%	2%	-11	x	5	3%
COC(=O)c1ccc(NC(=O)Cn2nc(C(=O)Nc3ccc(C)cc3)ccc2=O)cc1	x	0%	-3	-5%	2	1%
O=C(CSc1nc2cc(Cl)ccc2o1)Nc1ccc(N2CCOCC2)cc1	12%	-7%	72*	7%	31*	3%
Cc1nc2ccccc2cc1OCc1ccc(Cl)cc1	9%	-12%	101*	7%	54*	-3%
Cc1ccc2c(c1)c1c3n2CCN=C3CCC1	-6%	5%	-5	-20%	-3	7%
Cc1ccc(CNc2ccc3c(c2)ncn3C(C)(C)C)cc1	-9%	-16%	133*	3%	40*	-4%
COc1cccc(C(c2sc3nc(-c4ccco4)nn3c2O)N2CCN(C)CC2)c1 (stereo not drawn)	x	-2%	x	10%	x	x
CCOC(=O)c1ccc2c(c1)NCc1cccc(OC)c1O2	-8%	1%	99*	3%	53*	2%
COc1ccc(CCNC(=O)c2cc(Nc3ccccc3)nc3ccccc23)cc1OC	x	5%	x	-14%	x	x
O=C(Nc1ccc2oc(-c3cccnc3)nc2c1)c1ccc(-c2ccc(OC(F)(F)F)cc2)o1	x	-8%	x	8.9µM*	x	x
CSc1ncc(C(=O)N2CCN(c3ccc(Cl)cc3)CC2)c(C)n1	x	0%	x	-2%	x	x
O=C(CSc1nnc(-c2ccccn2)o1)Nc1ccc(F)cc1	x	11%	24*	2%	10	-6%
O=C(COC(=O)c1ccccn1)NC1CCCCC1	6%	0%	0	9%	1	-4%
Cc1nc(-c2ccc(Cl)cc2)sc1C1(C)CC(c2cccc(F)c2)=NO1 (stereo not drawn)	2%	0%	52*	-5%	28*	0%
Cc1ccc2nc3cc([N+](=O)[O-])cc([N+](=O)[O-])c3cc2c1	-16%	-3%	134*	2.5µM*	68*	-1%
Cc1cccc(N2CCN(C(=O)c3ccc4c(Cl)c5c(nc4c3)CCCC5)CC2)c1C	x	-1%	x	0%	x	x
CCCCN1C(=O)C2(NNc3ccccc3O2)c2ccccc21 (stereo not drawn)	u	4%	62*	-26%	47*	-5%
Cc1ccc(C(=O)Nc2ccc([N+](=O)[O-])cn2)o1	8%	1%	122*	-2%	45*	-20%
O=C(NC(=S)NNS(=O)(=O)c1ccccc1)c1ccccc1[N+](=O)[O-]	15%	-10%	6	28µM*	6	8%
Cc1nc(NC(=O)c2cc3ccccc3o2)sc1C	-10%	2%	46	-5%	37*	-19%
COC(=O)[C@@H](NC(=O)CCc1nnc(-c2ccsc2)o1)C(C)C	1%	-5%	31	-1%	50*	-3%
CC(=O)c1ccc(NS(=O)(=O)c2ccccc2)cc1	11%	0%	14	2%	-2	-6%
Cn1cc([N+](=O)[O-])c(C(=O)Nc2nc(-c3ccc(Cl)cc3)cs2)n1	0%	0%	-41	0%	17*	4%
COc1cc(Nc2ccc(S(N)(=O)=O)cc2)c([N+](=O)[O-])nc1[N+](=O)[O-]	-6%	-5%	x	20µM*	-3	7%
O=C(NCC1CCCO1)c1cc2ccccc2o1 (stereo not drawn)	x	4%	24	u	24*	-5%
SMILES	Giardia FBPA inh	TbPYK inhibitor	Shiga toxin inh	Sm TGR inh	Cycloheximide cs	LmPK inh
O=[N+]([O-])c1ccc(OCc2cnc(Cl)s2)cc1	0%	1%	32	x	32*	1%
CSc1ccc(CNC(=O)CCn2ccc3cc(S(=O)(=O)N4CCC(C)CC4)ccc32)cc1	x	6%	x	4%	x	x
CC(C)(C)CC(C)(C)c1ccc(OCCO)cc1	x	-3%	x	x	x	x
COc1ccc(CCN2CC(C(=O)NCc3cccc4[nH]ccc34)CCC2=O)cc1 (stereo not drawn)	-1%	-10%	5	9%	1	4%
CN(CCOc1ccccc1)C(=O)C1CCC(=O)N(CCc2ccc(Cl)cc2)C1 (stereo not drawn)	x	-1%	87*	-12%	46*	-1%
Cc1csc(Nc2ccccc2)n1	0%	-4%	44*	-2%	23*	-2%
O=C(Nc1ccc(OC(F)(F)F)cc1)C1CCN(S(=O)(=O)c2ccc3[nH]c(=O)ccc3c2)CC1	x	-1%	x	-3%	x	x
CCCCCCCCCCCCCCCC(=O)NCCCC(=O)O	6%	x	x	x	x	x
Cc1cc(C)cc(Nc2ncc3c(n2)CCCC3=O)c1	-1%	2%	23	-19%	17*	-12%
COc1cccc(C2=NOC(C(=O)Nc3ccc(C(C)=O)cc3)C2)c1 (stereo not drawn)	5%	-3%	53*	-1%	48*	1%
O=C1CCC(=O)N1CO	x	2%	x	x	x	x
CC1=CC(C)(C)N2C(=O)C(=Nc3ccc(O)cc3)c3cccc1c32	13µM*	-14%	46*	10µM*	-1	-12%
CN1C/C(=C/c2ccc(B(O)O)cc2)C(=O)/C(=C/c2ccc(B(O)O)cc2)C1	-14%	x	-2	x	-12	x
O=C(NC(=S)NCCCN1CCOCC1)c1ccc(Br)cc1	2%	3%	25	u	21*	-2%
C/C(=N\NC(=O)C1COc2ccccc2O1)c1ccc(C)o1 (stereo not drawn)	-2%	-5%	-9	-20%	-4	0%
COc1ccc(NC(=O)C(Cc2ccccc2)NS(=O)(=O)c2ccc3c(c2)CCN3C(C)=O)cc1 (stereo not drawn)	x	-11%	x	0%	x	x
CCC(CC)c1nnc(NC(=O)c2ccc3ccccc3n2)s1	-4%	-4%	105*	-25%	38*	2%
Cc1ccc(CNC(=O)Cn2cc(S(=O)(=O)Cc3cccc(Cl)c3)c3ccccc32)cc1	x	5%[15.4 µM]	x	7%	x	x
N#CCc1ccc(NC(=O)Nc2cccc(Cl)c2)cc1	1%	-3%	71	6%	32*	4%
Oc1ccc2c(c1)OCC1(O)Cc3cc(O)c(O)cc3C21 (stereo not drawn)	18µM*	11µM*	x	x	x	x
O=C(C1CCCO1)N1CCN(Cc2c(O)ccc3ccccc23)CC1 (stereo not drawn)	u	0%	15	0.5µM*	-2	3%
c1cnc(SCCCOc2ccc3ccccc3c2)nc1	-4%	3%	77	-7%	31	8%
CC1(C(=O)Nc2ccc(Cl)c(Cl)c2)CCN1C(=O)Cc1ccc(-c2ccccc2)cc1 (stereo not drawn)	x	-4%	x	x	x	x
Nc1nc(Nc2ccccc2)sc1C(=O)c1ccccc1	10%	-10%	90*	-8%	36*	7%
Cc1ccc(NC(=O)c2noc3c2CCc2ccccc2-3)cc1	3%	-1%	47*	4%	34*	-1%
COc1ccc(OC)c(NC(=O)c2noc3c2CCCC3)c1	x	0%	x	7%	x	x
